The values that follow come from PubChem BioAssay (NCI).

Structures are written as SMILES. Compounds without any hit were thinned out: in the full panel of roughly 83,000, 20% have a hit.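 Compound tested at a single concentration for 48 hours in 96-well plates; a percent growth value below 10 was scored as active.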 Unmarked numbers belong to inactive results. Calls of active or inactive are those of the source.

What all share (experiment): NCI-60 one-dose screen, 48 h (100 = growth as untreated, 0 = no growth, -100 = all killed)
One assay deals with NCI-H522 lung. The settings on record: 10 µM unless noted.
The test system of a further assay is COLO 205 colon. The note with it: 10 µM.
The subject of a further assay is MALME-3M melanoma. The note with it: 10 µM unless noted.
The next assay has as its system HCT-15 colon. The settings on record: 10 µM.
The subject of the next assay is SNB-19 CNS. The note with it: 10 µM unless noted.
The subject of a further assay is SK-MEL-5 melanoma. The settings on record: 10 µM unless noted.
The test system of a further assay is LOX IMVI melanoma. The settings on record: 10 µM unless noted.
The next assay relates to EKVX NSCLC. The note with it: 10 µM unless noted.
A further assay concerns SN12C renal. The settings on record: 10 µM unless noted.
The test system of a further assay is TK-10 renal. The settings on record: 10 µM unless noted.
The next assay concerns CCRF-CEM leukemia. The settings on record: 10 µM unless noted.
In another assay the test system is MOLT-4 leukemia. The settings on record: 10 µM.
The next assay concerns SR leukemia. The note with it: 10 µM.
Another assay has as its system OVCAR-8 ovarian. The note with it: 10 µM unless noted.
The test system of the next assay is MDA-MB-435 melanoma. The note with it: 10 µM unless noted.
The subject of another assay is HCC-2998 colon. The note with it: 10 µM unless noted.
In another assay the test system is IGROV1 ovarian. The note with it: 10 µM.
Another assay deals with HOP-92 NSCLC. The note with it: 10 µM unless noted.
Another assay concerns RPMI-8226 leukemia. The settings on record: 10 µM unless noted.

As to `CCC(C)/C=C(C)/C=C/C(=O)c1c(O)c(-c2ccc(O)cc2)c[nH]c1=O` (configuration not stated), the growth in the assay with NCI-H522 lung was 34.1%; in the assay on COLO 205 colon it was 105%; in the assay with MALME-3M melanoma, 75%; with HCT-15 colon it was 38.8%; in the assay on SNB-19 CNS, 59%; in the assay with SK-MEL-5 melanoma, 63.4%. Also, the growth with LOX IMVI melanoma was 40.2%; with EKVX NSCLC it was 58%; with SN12C renal it was 60.5%; with TK-10 renal, 27.3%; with CCRF-CEM leukemia it was 16.2%; with MOLT-4 leukemia, 29.4%. Moreover, the growth in the assay with SR leukemia is 13%; in the assay on OVCAR-8 ovarian, 51.2%; with MDA-MB-435 melanoma, 24.2%; in the assay with HCC-2998 colon, 47.5%.

For the molecule `CC1(C)N=C(N)N=C(N)N1c1ccc(CCCCc2ccc(Cl)cc2S(=O)(=O)F)c(Cl)c1`, the growth in the assay on NCI-H522 lung is 3.95% (active); in the assay on COLO 205 colon, 15.9%; with MALME-3M melanoma, 39.3%; in the assay with HCT-15 colon it was 22.4%; in the assay on SNB-19 CNS, 36.6%; in the assay on SK-MEL-5 melanoma, 19.5%. Also, the growth in the assay with LOX IMVI melanoma was 13.3%; with SN12C renal it was 23.4%; in the assay with TK-10 renal, 30.3%; in the assay with CCRF-CEM leukemia it was 13.1%; with MOLT-4 leukemia it was 28.7%; in the assay with IGROV1 ovarian it was 30.7%. For the same molecule, the growth in the assay on MDA-MB-435 melanoma is 19.6%; in the assay on HCC-2998 colon, 32%.

Turning to `Nc1cccc(CC(=O)Nc2ccc(S(=O)(=O)F)cc2)c1`, the growth in the assay on NCI-H522 lung was 84.8%; in the assay on COLO 205 colon, 95.8%; with MALME-3M melanoma, 90%; with HCT-15 colon, 101%; with SNB-19 CNS, 105%; in the assay on SK-MEL-5 melanoma, 104%. The growth with LOX IMVI melanoma was 98%; in the assay on EKVX NSCLC, 104%; in the assay with SN12C renal it was 100%; in the assay with TK-10 renal it was 107%; in the assay with CCRF-CEM leukemia it was 2.63% (active); in the assay on MOLT-4 leukemia, 117%. The growth was 96.7% with SR leukemia, 91.2% in the assay with OVCAR-8 ovarian, 89.8% with MDA-MB-435 melanoma and 43.9% in the assay on HCC-2998 colon.

Take `N#C[Se]CCN1C(=O)C2C(C1=O)[C@H]1C=C[C@@H]2S1` (some centres not stated): the growth is -46.3% (active) in the assay on HOP-92 NSCLC; 68.3% in the assay on COLO 205 colon; -40.5% (active) in the assay with MALME-3M melanoma; -4.75% (active) with HCT-15 colon; -52.8% (active) with SK-MEL-5 melanoma; -46% (active) in the assay on LOX IMVI melanoma. Besides, the growth is -51.6% (active) in the assay with EKVX NSCLC; -18.8% (active) in the assay on SN12C renal; -65.3% (active) in the assay on TK-10 renal; 6.77% (active) in the assay on SR leukemia; -10.4% (active) in the assay on RPMI-8226 leukemia; -19.3% (active) in the assay with OVCAR-8 ovarian. Also, the growth in the assay with IGROV1 ovarian is -54.4% (active); in the assay with HCC-2998 colon, 67.4%.

`CC[C@H](C)[C@H](NC(=O)Nc1ccccc1)C(=O)N(C)[C@H](C[C@@H](OC(C)=O)c1nc(C(=O)N[C@@H](Cc2ccccc2)C[C@H](C)C(=O)OC)cs1)C(C)C`: the growth was -44.6% (active) with NCI-H522 lung; -51.8% (active) with COLO 205 colon; 41.4% with MALME-3M melanoma; 9.43% (active) in the assay on HCT-15 colon; 45% in the assay on SNB-19 CNS; -70.3% (active) in the assay on SK-MEL-5 melanoma. Further, the growth in the assay with LOX IMVI melanoma was 23.9%; in the assay on EKVX NSCLC it was 33.2%; with CCRF-CEM leukemia, 9.52% (active); in the assay on MOLT-4 leukemia, 15.7%; in the assay on SR leukemia, 11.2%; in the assay with RPMI-8226 leukemia it was 8.45% (active). Moreover, the values for the growth with OVCAR-8 ovarian, in the assay on IGROV1 ovarian and in the assay with HCC-2998 colon were 14.6%, 22.2% and 18.7%, respectively.

`COc1ccc(C(=O)c2ccc([As]=O)cc2)cc1` (configuration not stated): the growth in the assay on HOP-92 NSCLC is -96.1% (active); with MALME-3M melanoma, -87% (active); in the assay with HCT-15 colon it was -73% (active); in the assay on SNB-19 CNS, -81.4% (active); with SK-MEL-5 melanoma, -99.5% (active); with LOX IMVI melanoma it was -97.1% (active). Moreover, the growth with EKVX NSCLC was -98.1% (active); in the assay with SN12C renal it was -52.8% (active); with TK-10 renal, -100% (active); in the assay on CCRF-CEM leukemia, -25.1% (active); in the assay on OVCAR-8 ovarian, -84.2% (active); in the assay with MDA-MB-435 melanoma it was -80.9% (active). The growth with HCC-2998 colon was -88.5% (active).

`CC(=O)Oc1ccc(Cl)cc1`: the growth with HOP-92 NSCLC was 91.1%; with COLO 205 colon, 107%; in the assay on MALME-3M melanoma, 96.7%; in the assay with HCT-15 colon it was 95.1%; in the assay with SNB-19 CNS it was 91.2%; with SK-MEL-5 melanoma, 104%. Moreover, the growth in the assay with LOX IMVI melanoma was 90.5%; in the assay on EKVX NSCLC it was 101%; with SN12C renal, 94.6%; in the assay on TK-10 renal, 97%; in the assay with CCRF-CEM leukemia, 104%; with MOLT-4 leukemia, 90.3%. Also, the growth is 101% with OVCAR-8 ovarian, 114% with IGROV1 ovarian and 101% in the assay on MDA-MB-435 melanoma.

Take `C/C(=C\C(=O)O[C@H]1[C@@H]2[C@H](C)CC[C@H]2[C@]2(C)O[C@@]1(C1CCCCC1)C[C@H]2OC(=O)CO)c1ccccc1`: the growth in the assay on HOP-92 NSCLC was 18.3%; in the assay with MALME-3M melanoma, 64.4%; with HCT-15 colon, 18.7%; with SNB-19 CNS, 64.4%; in the assay with SK-MEL-5 melanoma, 71.7%; in the assay with EKVX NSCLC it was 48%. The growth with SN12C renal was 7.85% (active); with TK-10 renal it was 70.5%; in the assay on CCRF-CEM leukemia, 7.86% (active); with OVCAR-8 ovarian it was 19%; with IGROV1 ovarian it was 71.1%; in the assay with MDA-MB-435 melanoma, 61.7%. The growth with HCC-2998 colon was 25.9%.

In the case of `O=C(/C=C/c1ccccc1)N[C@@H](CO)Cc1cnc[nH]1`, the growth in the assay with HOP-92 NSCLC was 100%; with COLO 205 colon it was 104%; in the assay with MALME-3M melanoma it was 110%; with HCT-15 colon it was 98.6%; with SNB-19 CNS, 103%; with SK-MEL-5 melanoma, 103%. Besides, the growth was 97.2% with LOX IMVI melanoma; 93.5% in the assay with TK-10 renal; 93.8% in the assay on MOLT-4 leukemia; 93.6% with SR leukemia; 99.8% in the assay with OVCAR-8 ovarian; 112% with HCC-2998 colon.

Regarding `Cc1cc([N+](=O)[O-])c(Cl)cc1NS(=O)(=O)c1ccccc1`, the growth is -3.58% (active) in the assay with HOP-92 NSCLC; 91.9% with COLO 205 colon; 37.9% in the assay on MALME-3M melanoma; 73.1% in the assay on HCT-15 colon; 79.1% with SNB-19 CNS; 81.2% with LOX IMVI melanoma. The growth in the assay with SN12C renal is 78.1%; with TK-10 renal it was 110%; in the assay on MOLT-4 leukemia it was 74.5%; in the assay with SR leukemia, 64.3%; in the assay with RPMI-8226 leukemia it was 37.3%; in the assay on OVCAR-8 ovarian it was 78.1%. For the same molecule, the growth is 85% in the assay with IGROV1 ovarian, 58.4% with MDA-MB-435 melanoma and 80.6% in the assay with HCC-2998 colon.

As to `NC(Cc1ccc(O)cc1)C(=O)N/N=C/c1ccc(N(CCCl)CCCl)cc1` (configuration not stated), the growth with HOP-92 NSCLC is 82.1%; in the assay on COLO 205 colon, 112%; in the assay on HCT-15 colon it was 85.8%; in the assay on SNB-19 CNS, 92.5%; with SK-MEL-5 melanoma, 88.9%; with EKVX NSCLC, 92.7%. Further, the growth was 46.4% with SN12C renal; 115% in the assay on TK-10 renal; 27.9% in the assay on CCRF-CEM leukemia; 29.8% with MOLT-4 leukemia; 80.5% in the assay on OVCAR-8 ovarian; 63.4% in the assay with IGROV1 ovarian. Besides, the growth in the assay with MDA-MB-435 melanoma is 84.7%; with HCC-2998 colon, 87.2%.
